Source: PubChem BioAssay AID743060 (The Scripps Research Institute Molecular Screening Center, 2013)

Test: inhibitors of T. brucei MetRS aminoacylation, late-stage follow-up, biochemical, radioactivity, round 1 (AID 743060)
Conditions: purified enzyme, radiolabel aminoacylation, scintillation, 2 h; at 1 µM; stronger effect = higher value
Work on `O=C(NCc1nc2ccccc2[nH]1)C1=C[C@H](c2ccc(Br)cc2)C[C@H](OCc2ccc(CO)cc2)O1` yielded an inhibition of 50.3%.
`Cc1cccc(C(=O)NCCc2nc3ccccc3n2CCOc2ccccc2)c1` gave an inhibition of 1.66%.
In the case of `COc1cccc(NC(=O)C2CC(=O)n3c(nc4ccccc43)N2)c1` (stereo not given), the inhibition is reported as 5.53%.
Work on `Clc1ccc(-c2nnc(SCc3nc4ccccc4[nH]3)o2)c(Cl)c1` yielded an inhibition of 75.3%.
`O=C(CSc1nnc2c(n1)[nH]c1ccc(Br)cc12)NCc1ccccc1` gave an inhibition of 79.8%.
With `O=C(Cn1cc(C(=O)C(=O)N2CCOCC2)c2ccccc21)NCC1CCCO1` (stereo not given) the inhibition was -3.8%.
For `COc1ccccc1-n1c(SCC(=O)Nc2ccc(Cl)cc2)nc(O)c(Cc2ccccc2)c1=O`, the inhibition was 2.04%.
Molecule `CC(=O)c1cn(CC(=O)Nc2cccc(C(F)(F)F)c2)c2ccccc12` has an inhibition of 20.1%.
Molecule `CC(CC(=O)Nc1cccc(Br)c1)=NNC(=O)c1ccc(O)cc1O` has an inhibition of 36.5%.
`O=C(NCc1nc2ccccc2[nH]1)C1=C[C@@H](C2CC2)C[C@@H](OCc2ccc(CO)cc2)O1` showed an inhibition of 52.8%.
Molecule `O=C(NCCc1nc2ccccc2[nH]1)c1ccc(Cl)c(Cl)c1` has an inhibition of 74.6%.
With `O=C(NCc1nc2ccccc2[nH]1)C1=C[C@H](c2csc3ccccc23)C[C@H](OCCCCO)O1` the inhibition was 71.1%.
Work on `O=C(NCc1nc2ccccc2[nH]1)C1=C[C@@H](c2ccc(Br)cc2)C[C@@H](OCc2ccc(CO)cc2)O1` yielded an inhibition of 62.1%.
Molecule `O=C(Cn1cc(C(=O)C(=O)N2CCCC2)c2ccccc21)Nc1ccccc1` has an inhibition of -5.78%.
Work on `O=C(CCC(=O)Nc1cccc([N+](=O)[O-])c1)NN=Cc1cccs1` yielded an inhibition of 6.25%.
In the case of `CC(C)(C)[C@@H]1C=C(C(=O)NCc2nc3ccccc3[nH]2)O[C@H](OCc2ccc(CO)cc2)C1`, the inhibition is reported as 30.8%.
Molecule `O=C(NCCc1nc2ccccc2[nH]1)c1ccc(Cl)cc1` has an inhibition of 20.1%.
Molecule `O=C(Cn1cc(C(=O)c2ccccc2)c2ccccc21)Nc1cccc(C(F)(F)F)c1` has an inhibition of 22%.
Molecule `COc1ccc(CNC(=O)CSc2nnc3c(n2)[nH]c2ccc(F)cc23)cc1` has an inhibition of 47.5%.
`Clc1ccc(OCCSCc2nc3ccccc3[nH]2)cc1` showed an inhibition of -2.58%.
In the case of `Cc1cc2cc(C(=O)N3CCCC(c4nc5ccccc5[nH]4)C3)ccc2o1` (stereo not given), the inhibition is reported as 20.3%.
With `CC1Cc2ccccc2N1C(=O)Cn1cc(C(=O)C(=O)N2CCOCC2)c2ccccc21` (stereo not given) the inhibition was -6.83%.
Molecule `CNC(=S)N(CCc1ccccc1)C1CC(=O)N(c2ccc(Br)cc2)C1=O` (stereo not given) has an inhibition of 96.6%.
`CCN(CC)C(=O)C(=O)c1cn(CC(=O)N2CCCc3ccccc32)c2ccccc12` gave an inhibition of -9.56%.
For `COc1ccc(OCC(O)CNC(=O)Nc2ccc(Cl)cc2)cc1` (stereo not given), the inhibition was 28.9%.
In the case of `CCN(CC)C(=O)C(=O)c1cn(CC(=O)Nc2ccccc2OC)c2ccccc12`, the inhibition is reported as -7.03%.
Molecule `O=C(NCCc1nc2ccccc2[nH]1)c1ccc(Cl)c([N+](=O)[O-])c1` has an inhibition of 89.8%.
In the case of `CCN(CC)C(=O)C(=O)c1cn(CC(=O)N(CC)c2ccccc2)c2ccccc12`, the inhibition is reported as -3.75%.
Work on `O=C(Cn1cc(C(=O)C(=O)N2CCOCC2)c2ccccc21)NCc1ccccc1` yielded an inhibition of -0.16%.
`CCO[C@H]1OC(C(=O)NCc2nc3ccccc3[nH]2)=C[C@@H](c2ccc(Br)cc2)[C@@H]1CCCO` showed an inhibition of 0.88%.
`CCC(=O)c1cn(CC(=O)Nc2cccc(C(F)(F)F)c2)c2ccccc12` showed an inhibition of -3.8%.
For `O=C(NCc1nc2ccccc2[nH]1)C1=C[C@@H](c2ccc(Br)cc2)C[C@@H](OCCCCO)O1`, the inhibition was 84.2%.
With `O=C(Cn1cc(C(=O)C(=O)N2CCOCC2)c2ccccc21)Nc1cccc(C(F)(F)F)c1` the inhibition was 87.5%.
With `O=C(NCc1nc2ccccc2[nH]1)C1=C[C@@H](c2ccc3c(c2)OCO3)C[C@@H](OCCCCO)O1` the inhibition was 50.4%.
Work on `COc1ccc2[nH]c3nc(SCC(=O)Nc4ccc5c(c4)OCO5)nnc3c2c1` yielded an inhibition of 63.4%.
